From ChEMBL document CHEMBL1157539, “Thousands of chemical starting points for antimalarial lead identification” (Nature, 2010)

These compounds were tested on HepG2 (assay: GSK_TCMDC: Percent inhibition of human HepG2 cell line. Test compounds present at 10uM.).
Assay type: functional

| SMILES | Inhibition [%] |
| --- | --- |
| O=C(NC1CCN(c2ccnc3cc(Cl)ccc23)C1)c1ccc(F)cc1.O=C(O)C(F)(F)F (stereo not given) | 26 |
| Cc1cccc(C(=O)N2CCN(Cc3cccc(NC(=O)c4cccs4)c3)CC2)c1.O=C(O)C(F)(F)F | 5 |
| N#Cc1cncc(-c2nc3c(N4CCN(c5cnccn5)CC4)cccc3n2CCNCc2ccccc2)c1.O=C(O)C(F)(F)F | 0 |
| CCCN1CCN(CC(O)CNC(=O)Nc2ccc(Br)cc2)CC1.O=C(O)C(F)(F)F (stereo not given) | 10 |
| CCOc1cc(O)c(-c2nc(N)ncc2-c2ccc3c(c2)OCCO3)cc1CC | 0 |
| CCCCCCCCOc1c(OCC)cc(Cc2cnc(N)nc2N)cc1OCC | 25 |
| CS(=O)(=O)c1ccc(CCNCc2ccc(-c3ccc(CN(C(=O)c4ccco4)C4CCN(Cc5ccccc5)CC4)cc3)nc2)cc1.O=C(O)C(F)(F)F | 13 |
| CN(C)c1ccnc2ccc(NC(=O)Nc3ccnc4ccccc34)cc12 | 15 |
| COc1ccc(Cl)cc1C(=O)Nc1ccc(-c2nc3ccccc3[nH]2)cc1 | 42 |
| O=C(N[C@H]1CCN(Cc2ccc(OCCCN3CCCCC3)cc2)C1)c1ccc(Cl)c(Cl)c1 | 27 |
| COc1ccc2nc(-c3cc(-c4ccc(NC(C)=O)cc4)cnc3N)[nH]c2c1 | 55 |
| COc1c(C2=CCN(CCCCNC(=O)c3ccc(-c4ccc(C#N)cc4)cc3)CC2)ccc2c1CCCC2 | 44 |
| Cn1c(NC(=O)C2CCC(CNC(=O)c3ccc(O)c(-c4cccc([N+](=O)[O-])c4)c3)CC2)nc2ccccc21 (stereo not given) | 6 |
| Cl.O=S(=O)(c1ccc(OCc2ccc(Cl)cc2)cc1)c1cc2c(cc1O)CCN(C1CCC1)CC2 | 11 |
| COC(=O)c1cccc(CNCc2cccc(-c3cccc(-c4nc5ccccc5[nH]4)c3)c2)c1.O=C(O)C(F)(F)F | 3 |
| Cc1cc2nc(-c3ccc(OCC(=O)NCc4cccc(C(F)(F)F)c4)cc3)[nH]c2cc1C | 4 |
| CC(C)CCN1CCC(Oc2cccc(NC(=O)c3ccc(C(F)(F)F)cc3)c2)CC1.O=C(O)C(F)(F)F | 39 |
| CCN1CCC(N(Cc2ccc(-c3ccc(C(F)(F)F)cc3)cc2)C(=O)Cn2c(CCc3cccc(F)c3F)cc(=O)c3c2CCC3)CC1.O=C(O)C(O)C(O)C(=O)O | 49 |
| Br.CCOc1ccc(CCCON2C(=N)N=C(N)NC2(C)C)cc1 | 65 |
| CC1(C)CNCc2cc(NC(=O)/C=C/c3ccc(Cl)cc3)ccc21.Cl | 23 |

| SMILES | Inhibition [%] |
| --- | --- |
| O=C(O)C(F)(F)F.O=S(=O)(NCCN1CCCC1)c1ccc(-c2cccc(CNCc3ccsc3)c2)s1 | 42 |
| CN1CCN(CCCN(Cc2csc(-c3ccc(CNCc4ccccc4)cc3)n2)S(=O)(=O)c2ccccc2Cl)CC1.O=C(O)C(F)(F)F | 13 |
| O=C(NCc1ccc(Cl)cc1)c1ccc(CN2CCCN(CC3CCCCC3)CC2)cc1.O=C(O)C(F)(F)F | 18 |
| COc1ccc2nc(NC(N)=NC(=O)Nc3ccccc3)nc(C)c2c1 | 3 |
| Cc1cccc2nc(-c3ccc(-c4ccc(CN5CCCCC5CO)cc4)cc3)[nH]c12.O=C(O)C(F)(F)F (stereo not given) | 32 |
| O=C(NCCCCN1CCC(c2c[nH]c3ccccc23)CC1)c1ccc(-c2ccc(C(F)(F)F)cc2)cc1 | 34 |
| N#Cc1cccc(NC(=O)Nc2cccc(-c3cccc(-c4nc5cc(F)ccc5[nH]4)c3)c2)c1 | 60 |
| COc1c(C2CCN(CCCCNC(=O)c3cc(-c4ccc(C#N)cc4)n[nH]3)CC2)ccc2c1CCCC2 | 36 |
| O=C(/C=C/c1ccc(Cl)c(Cl)c1)NCCCCCN1CCC(CCNC(=O)c2snnc2-c2ccccc2)CC1 | 54 |
| COc1ccc(Nc2nc(N/N=C/c3ccc(O)cc3)nc(Nc3ccc([N+](=O)[O-])cc3)n2)cc1 | 0 |
| Cc1c(C(=O)Nc2cc(Sc3ccc(F)cc3)cc([N+](=O)[O-])c2)sc2ncn(Cc3cccc(F)c3)c(=O)c12 | 0 |
| CCCN(CC)CCOC(=O)c1ccccc1 | 2 |
| CC(C)C[C@H](NC(=O)c1cc2ccccc2s1)C(=O)N[C@H]1CCN(Cc2ccc(I)c(OCCN3CCCC3)c2)C1.O=C(O)C(F)(F)F | 3 |
| O=C(Cc1cccc(Cl)c1)Nc1cccc(-c2c[nH]c3nc(Nc4cccc(OCc5ccccc5)c4)ncc23)c1.O=C(O)C(F)(F)F | 0 |
| NC1CCN(Cc2cccc(-c3ccc(-c4nc5cc(F)ccc5[nH]4)cc3)c2)C1.O=C(O)C(F)(F)F (stereo not given) | 24 |
| CCc1cn2c3c(cc(C(=O)N[C@@H](Cc4ccccc4)[C@H](O)CNC(C)C)cc13)N(C)S(=O)(=O)C2.O=CO | 16 |
| COc1ccc2nccc(N3CCC(NCCNCc4ccc5c(n4)NC(=O)CO5)C3)c2n1.Cl (stereo not given) | 0 |
| COc1ccc(Br)cc1/C=C/C(=O)Nc1ccc(C2CCN(C)CC2)cc1.O=CO | 11 |
| Cc1cccc2nc(-c3ccc(-c4cccc(CN5CCC(N)C5)c4)s3)[nH]c12.O=C(O)C(F)(F)F (stereo not given) | 16 |
| Cc1cccc2nc(-c3ccc(-c4cccc(NC(=O)c5cnn6cccnc56)c4)cc3)[nH]c12 | 100 |
